Screens from PubChem BioAssay.
ELG1 repair inh – inhibitors of ELG1-dependent DNA repair in HEK293T cells | 2.3% of 330,000 active | Potency, µM (doses to about 46.1 µM), without a hit: at the highest dose activity change, negative = inhibition, usual class: inhibitors | HEK293T ELG1-luciferase reporter, luminescence, 16 h; DNA damage induced by 5-fluorouridine; note: potency is the fitted concentration of half-maximal effect; nearly all actives have a fitted effect of over 55% in size
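HEK293T cells expressing luciferase-tagged ELG1 (2,000/well) received 5-Fluorouridine plus compound or DMSO for 16 hr at 37 °C. Luciferase was read by ONE-Glo luminescence after 30 min at room temperature.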
RORg inh – ROR gamma (mouse) transcription inhibition. Potency, µM (series often up to 53.6 µM), for the others: at the top dose activity change, negative = inhibition, most hits filed as inhibitors. 5.4% of 310,000 active. P51450. AID 2551. Drosophila S2 Gal4-RORgamma UAS-luciferase reporter, 20 h; note: potency is the fitted concentration of half-maximal effect; nearly all actives have a fitted effect of over 60% in size
Target sequence (P51450 whole entry, looked up, the tested form may be a part): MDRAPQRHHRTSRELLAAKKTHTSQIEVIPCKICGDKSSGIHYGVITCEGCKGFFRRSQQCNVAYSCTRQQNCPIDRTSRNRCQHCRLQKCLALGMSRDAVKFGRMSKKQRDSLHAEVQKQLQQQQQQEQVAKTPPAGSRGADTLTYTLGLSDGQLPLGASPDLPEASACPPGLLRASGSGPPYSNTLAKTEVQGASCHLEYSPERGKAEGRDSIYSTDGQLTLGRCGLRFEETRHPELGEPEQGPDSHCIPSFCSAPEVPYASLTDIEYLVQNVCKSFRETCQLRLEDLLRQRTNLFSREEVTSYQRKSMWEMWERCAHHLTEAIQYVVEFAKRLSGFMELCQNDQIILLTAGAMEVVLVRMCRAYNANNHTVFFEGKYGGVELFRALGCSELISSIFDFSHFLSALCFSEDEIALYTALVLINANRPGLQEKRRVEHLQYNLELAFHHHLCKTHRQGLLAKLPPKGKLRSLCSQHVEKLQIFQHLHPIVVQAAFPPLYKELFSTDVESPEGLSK
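Schneider cells (Drosophila), stable Gal4 DBD–ROR gamma + UAS-luc; 1 hr cmpd preincubation; Cu2+ induction 700 uM final; 20 hr ambient; luminescence.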
IL1B secr inh – blocks inflammasome-driven IL-1 beta release. 4.7% of 360,000 active. THP-1 LPS/ATP IL-1B secretion, AlphaLISA, 16 h; stronger effect = lower value. activity change, % at 57.5 µM; in the data active = activity change below about -50%; inconclusive = mostly about -30% to -49%
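Secreted IL-1B measured by AlphaLISA bead assay after 16 h compound exposure of THP-1 cells; compounds (final up to 57.5 uM) added 1 h before LPS (250 ng/mL) and ATP (1.25 mM) stimulation; lower signal means less secretion.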
TDP1 cell CPT – growth inhibition of DT40 Tdp1-/-;hTDP1 cells with camptothecin (screen for TDP1 inhibitors); chicken DT40 Tdp1-/-;hTDP1 cells + 20 nM CPT, ATP luminescence, 48 h; Potency, µM (titrated, usually from 46.2 µM), for inactives: top-dose activity change, negative = growth inhibition, actives largely listed as inhibitors; 12% of 420,000 active; note: potency is the fitted concentration of half-maximal effect; nearly all actives have a fitted effect of over 55% in size
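Chicken DT40 Tdp1-/- cells stably complemented with human TDP1 were seeded at 400 cells/well in medium containing 20 nM camptothecin, exposed to pin-transferred compounds, and grown at 37 °C for at least 48 hr. Viability was read as ATP luminescence.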
VP16 counter – counter-screen for ROR gamma inhibitors: Gal4-VP16 reporter. Drosophila S2 Gal4-VP16 UAS-luciferase, luminescence, 20 h. Potency, µM (titrated, usually from 53.6 µM), inactives show top-dose activity, negative = inhibition, hits mostly inhibitors. 3.5% of 310,000 active. AID 2546;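 note: Gal4-VP16 expression switched on by copper sulfate through the metallothionein promoter; potency is the fitted concentration of half-maximal effect; nearly all actives have a fitted effect of over 50% in size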
TDP1 cell noCPT – qHTS for Inhibitors of human tyrosyl-DNA phosphodiesterase 1 (TDP1): qHTS in cells in absence of CPT; DT40 Tdp1-/- hTDP1 cells, no CPT, ATP luminescence, 48 h; Potency, µM (doses to about 46.2 µM), for inactives: at the highest dose activity change, negative = growth inhibition, actives largely listed as inhibitors; 15% of 420,000 active; AID 686978, 2013; note: potency is the fitted concentration of half-maximal effect; nearly all actives have a fitted effect of over 55% in size
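Chicken DT40 Tdp1-/- cells stably complemented with human TDP1 were seeded at 400 cells/well with DMSO in place of 20 nM camptothecin. After compound pinning, cells grew at least 48 hr at 37 °C; viability read by CellTiter-Glo luminescence.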
The depositor's hits bear a star; ? = inconclusive; / = no result shown; [ ] = dose if it differs, or a comment. A selection: hits, their analogues and other compounds. The true share with any hit is near 21%. Unless noted, calls come from the whole dose curve; as a rule, active = well fitted curve in the direction sought with a large enough effect; inconclusive = small, poorly fitted or top-dose-only effect, or another doubt; inactive = no such curve, though single readings can be large; an effect the other way counts as inactive or inconclusive. % is set by controls: 0 for no effect and ±100 for the full control effect.

SMILES	ELG1 repair inh	RORg inh	IL1B secr inh	TDP1 cell CPT	VP16 counter	TDP1 cell noCPT
Cc1cc(C(=O)C(=O)Nc2nnc(C(C)C)s2)c(C)n1-c1ccccc1	/	/	/	?	/	-10%
Cc1c(C(=O)NCC2(N3CCCCC3)CCCC2)cnn1-c1nccc(-c2ccccc2F)n1	/	/	/	0%[9.04 µM]	/	-7%
C[C@H]1CN([C@@H](C)CO)S(=O)(=O)c2ccc(C#Cc3cccnc3)cc2O[C@@H]1CN(C)C(=O)Nc1ccc2c(c1)OCO2	/	/	-12	?	/	23µM*
Cn1cc([C@]2(O)C(=O)Nc3ccc(Br)cc32)c2ccccc21	/	/	0	?	/	?
Cc1ccc(-c2nc(N)sc2-c2ccccc2)cc1C	-4%	7.9µM*	?	?	10µM*	?
Cc1cc(N)n2nc(-c3ccccc3)c(-c3ccccc3)c2n1	?	8%	12	1.5µM*	-4%	1.6µM*
Nc1nonc1C(=O)NCCNC(=O)c1ccc(Cl)c(Cl)c1	9%	-22%	44	-3%	3%	-17%
CN1CCN(c2ccc(C(=O)c3cn(-c4ccc(F)c(Cl)c4)nn3)cc2)CC1	11%	5%	10	?	-12%	16µM*
Cc1cc(C(=O)Cn2nnc(-c3ccc(Cl)cc3)n2)c(C)n1CC1CCCO1 (stereo unspecified)	?	-2%	-71*	12µM*	32µM*	?
O=C(c1cccc(S(=O)(=O)N2CCCC2)c1)c1cccc(S(=O)(=O)N2CCCC2)c1	5.8µM*	-3%	12	2%	-20%	-15%
C#CCN(C[C@@H]1[C@@H](OC(=O)NCc2ccccc2F)[C@@H](OC(=O)NCc2ccccc2F)Cn2c(=O)ccc(=O)n21)S(=O)(=O)c1ccc(C)cc1	/	/	-111*	4.1µM*	/	2.6µM*
Cc1ccc(NC(NC(=O)c2cccs2)C(Cl)(Cl)Cl)cc1C (stereo unspecified)	-23%	27%	?	?	8%	18µM*
c1ccc(N(c2ccccc2)c2nc(-n3ccnc3)nc(-n3ccnc3)n2)cc1	?	-28%	-4	?	-13%	?
COc1ccc(C(=O)C=Cc2ccc3c(c2)OCO3)cc1OC	/	/	-23	-21%	/	?
CCOC(=O)c1c(NC(=O)C(C)N2CCN(C(=O)c3ccco3)CC2)sc2c1CCCC2 (stereo unspecified)	7.3µM*	-35%	-57*	15µM*	11µM*	16µM*
CC(O)(COc1ccccc1)c1ccc2c(c1)CN(Cc1cccn1-c1ccccn1)CCO2 (stereo unspecified)	/	/	/	-11%[9.04 µM]	/	16µM*
CC1CCCN(CCCNC(=O)Cn2ncc3c([nH]c4ccccc43)c2=O)C1 (stereo unspecified)	/	/	/	12%	/	-21%
CC1(C)CC(=O)C=C(Nc2ccc(Cl)c(Br)c2)C1	-11%	?	?	-18%	-11%	?
Cc1cc(C(=O)Nc2nnc(C3CCCCC3)s2)no1	/	20µM*	23	-18%	2%	7%
COc1ccccc1N(C)S(=O)(=O)c1ccc(C(=O)OCC(=O)N2CCC2)cc1	-14%	-44%	33	?	7%	?
Cc1ccccc1NC(=O)Cn1c(=O)n(Cc2ccc3c(c2)OCO3)c(=O)c2ccccc21	/	/	/	-24%	/	16µM*
COc1ccc(C2C(C(=O)c3ccccc3)N3c4ccccc4C=CC3C2[N+](=O)[O-])cc1 (stereo unspecified)	3%	?	-21	7.3µM*	-24%	10µM*
CCCSc1ncnc2[nH]ncc12	/	/	1	-11%	/	-37%
Cc1ccc(NC(=O)C(=O)NCC(c2cccnc2)N2CCN(C)CC2)cc1C (stereo unspecified)	/	/	/	-2%	/	-4%
CC(C)(C)c1ccc(C(=O)Nc2nnc(C3=COCCO3)o2)cc1	11%	0.18µM*	-1	13µM*	?	16µM*
SMILES	ELG1 repair inh	RORg inh	IL1B secr inh	TDP1 cell CPT	VP16 counter	TDP1 cell noCPT
O=C(Cn1c(-c2ccccc2)noc1=O)Nc1ccc(N2CCCCCC2)cc1	-14%	12%	3	16µM*	-1%	18µM*
O=C(NCc1ccc(Cl)cc1)C(=O)NCC1OCCCN1S(=O)(=O)c1cccs1 (stereo unspecified)	?	15%	0	?	10%	?
COc1cccc(NS(=O)(=O)c2ccc(-n3cccn3)cc2)c1	-10%	18%	-16	?	?	5.8µM*
Cc1cc(NC(=O)CSc2ccc(-c3ccc4c(c3)OCO4)nn2)no1	?	12%	/	/	-5%	/
COc1ccc(Cc2c(-c3ccc(OC)c(OC)c3)nc3cc(C)c(Br)c(C)n23)c(C)c1	/	/	7	?	/	?
COc1cccc(-n2nc(C(N)=O)c(O)cc2=O)c1	12%	-1%	12	2%	2%	-20%
Oc1ccc(CNc2ccc(F)cc2)c2cccnc12	?	11µM*	-3	2.9µM*	?	1.6µM*
CCOC(=O)/C=C1/SCC(=O)N1CC(=O)Nc1ccc2c(c1)CCC2	/	/	19	9%	/	-1%
O=C(/C=C/c1cccs1)NC(=S)Nc1ccc(S(=O)(=O)Nc2ccccc2C(F)(F)F)cc1	-8%	4%	64	?	-6%	?
